Rows were chosen to be rich in hits. Some 0.9% of all compounds tested hit in one or more screens of this group.
PPARg SRC1 recr = promotes SRC-1 coactivator recruitment by human PPARgamma; hit rate 0.41% among 200,000; P37231; activation, % at 8 µM; PPARgamma-SRC-1 coactivator recruitment biochemical assay; AID 631; in the data active = activation above about 19%;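 also: 0% = DMSO and 100% = reference agonist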
Target sequence (P37231 whole entry, looked up): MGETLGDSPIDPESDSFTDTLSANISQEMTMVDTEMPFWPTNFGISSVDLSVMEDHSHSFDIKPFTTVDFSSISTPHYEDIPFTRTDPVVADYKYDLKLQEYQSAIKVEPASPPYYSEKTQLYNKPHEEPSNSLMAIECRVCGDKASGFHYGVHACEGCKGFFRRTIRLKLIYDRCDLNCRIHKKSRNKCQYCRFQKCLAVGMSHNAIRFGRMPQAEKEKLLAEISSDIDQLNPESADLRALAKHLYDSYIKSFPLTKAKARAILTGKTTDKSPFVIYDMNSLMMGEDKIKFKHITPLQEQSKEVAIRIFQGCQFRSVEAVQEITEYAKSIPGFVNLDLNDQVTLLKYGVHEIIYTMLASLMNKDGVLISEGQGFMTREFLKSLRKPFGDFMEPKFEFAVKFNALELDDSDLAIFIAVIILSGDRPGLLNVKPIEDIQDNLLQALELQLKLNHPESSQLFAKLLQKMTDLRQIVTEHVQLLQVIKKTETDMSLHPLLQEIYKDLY
TR-FRET SRC-2 ct = flags TR-FRET format artefacts in PPARgamma SRC-2 recruitment agonist screen; TR-FRET ratio at 8 µM; hit rate 0.4% among 200,000; TR-FRET artefact counter-screen; active compounds read high; AID 1049
SRC1 TRFRET art = TR-FRET artefact, counter-screen to PPARgamma/SRC-1 agonist assay | TR-FRET ratio at 8 µM | hit rate 0.34% among 99,000 | TR-FRET detection artefact counter-screen, emission ratio; active compounds read high; in the data active = TR-FRET ratio above about 2300
SRC3 TRFRET art = flags TR-FRET format artefacts in PPARgamma SRC-3 recruitment agonist screen | TR-FRET artefact counter-screen, PPARgamma/SRC-3 format; active compounds read high | TR-FRET ratio at 8 µM | hit rate 0.39% among 99,000
PPARg SRC-2 ag = PPARgamma-driven SRC-2 recruitment agonism; P37231; PPARgamma LBD-SRC-2 recruitment, biochemical; activation, % at 8 µM; hit rate 0.34% among 200,000; in the data active = activation above about 22%;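 also: 0% = vehicle and 100% = reference agonist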
PPARg SRC-3 ag = promotes SRC-3 coactivator recruitment by human PPARgamma | biochemical PPARgamma/SRC-3 coactivator recruitment assay | P37231 | activation, % at 8 µM | hit rate 0.26% among 200,000; in the data active = activation above about 23%;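 also: 0% = DMSO and 100% = reference agonist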
PPARg SRC2 conf = confirmation of agonists of SRC-2 recruitment by human PPARgamma; hit rate 52% among 790; AID 1297; biochemical SRC-2 recruitment by PPARgamma; shares compounds with PPARg SRC-3 ag; activation, % at 8 µM; in the data active = activation above about 22%;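 also: 0% = vehicle alone and 100% = reference agonist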
PPARg SRC1 conf = human PPARgamma SRC-1 recruitment agonism, confirmation; shares compounds with PPARg SRC-3 ag; PPARgamma–SRC-1 coactivator recruitment biochemical assay; activation, % at 8 µM; hit rate 43% among 790; AID 1300; in the data active = activation above about 20%;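 also: 0% = vehicle wells and 100% = reference agonist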
PPARg SRC3 ag = confirmation of agonists of SRC-3 recruitment by human PPARgamma | activation, % at 8 µM | hit rate 29% among 790 | biochemical PPARgamma-SRC-3 coactivator recruitment, agonist mode | shares compounds with PPARg SRC-3 ag; in the data active = activation above about 24%;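 also: 0% = vehicle wells and 100% = reference agonist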
An asterisk follows results filed as active; / = no result shown. Rule as the data show it, unless noted: active = TR-FRET ratio above about 2000; inactive = the rest.

SMILES | PPARg SRC1 recr | TR-FRET SRC-2 ct | SRC1 TRFRET art | SRC3 TRFRET art | PPARg SRC-2 ag | PPARg SRC-3 ag | PPARg SRC2 conf | PPARg SRC1 conf | PPARg SRC3 ag
COc1ccc(Br)cc1-c1nc(CCl)cs1 | 62.1* | 3230* | 3749* | 3363* | 61.7* | 42.2* | 58.6* | 43.1* | 41.3*
N#CCCN1CCN(C(=S)c2ccc(-c3ccc(Cl)cc3)o2)CC1 | 23.6* | 1605 | / | / | 0.9 | 15.5 | 31.1* | 27.7* | 18.4
Cc1ccc(-n2c(O)c(C=Nc3ccccc3-c3n[nH]c(=S)[nH]c3=O)c3ccccc3c2=O)cc1C | 24.5* | 2174* | 2325* | 2203* | 24.2* | 23.2* | 43.6* | 32.5* | 28.3*
Cc1cccc(NC(=O)CNC(=O)COc2ccc(-c3ccc(C#N)cc3)cc2)c1C | 26.7* | 1521 | 2605* | 1717 | 11.9 | 7.5 | 8.4 | 7.9 | 5.0
O=C(NCCCN1CCOCC1)c1ccc(Sc2cccc(Cl)c2)c([N+](=O)[O-])c1 | -1.7 | 1641 | 1738 | 1778 | 4.1 | 0.1 | / | / | /
O=C1c2ccccc2-c2cccc(NS(=O)(=O)c3ccc(C(F)(F)F)cc3)c21 | 12.5 | 1656 | / | / | 11.2 | 30.9* | 24.0* | 21.7* | 14.4
CNC(=S)N1N=C(c2ccc(Br)cc2)CC1c1ccc(N(C)C)cc1 (stereo not drawn) | 27.3* | 3604* | 4829* | 4796* | 20.4 | 28.7* | 40.6* | 29.2* | 25.9*
O=C1C(=O)c2ccc(-c3ccccc3)cc2-c2ccccc21 | 0.8 | 1525 | / | / | -2.6 | -3.2 | / | / | /
COC(=O)c1ccc(CN2CCCC(CCC(=O)NCc3ccc(C)o3)C2)cc1 (stereo not drawn) | 1.7 | 1445 | 1754 | 1540 | -1.9 | -3.6 | / | / | /
CCSc1nc2c(c(=O)[nH]c(=O)n2C)n1C | 7.8 | 1656 | / | / | 15.3 | 4.4 | / | / | /
Cc1cc([N+](=O)[O-])nn1CCCC(=O)N1CCN(c2ccccc2)CC1 | -3.8 | 1549 | 1891 | 1518 | 5.3 | 4.2 | / | / | /
CN1CCN(NC(=O)c2ccc(Cl)s2)CC1 | 3.5 | 1359 | 1568 | 1524 | -2.1 | 0.2 | / | / | /
Cc1c(NC(=O)CS(=O)(=O)c2ccccc2)c(=O)n(-c2ccccc2)n1C | -2.9 | 1424 | 1628 | 1542 | 3.9 | -6.6 | / | / | /
CCn1c(=O)n(CCOC)c(=O)c2c3c(sc21)CCCC3 | 4.7 | 1709 | / | / | 2.8 | -2.8 | / | / | /
CC(C)(C)c1ccc(OCCCC(=O)N2CCOCC2)cc1 | -3.2 | 1540 | 1643 | 1487 | 2.4 | 0.6 | / | / | /
Cc1ccc(/C=N/N=C2/NC(=O)C(CC(=O)Nc3ccccc3)S2)o1 (stereo not drawn) | 3.0 | 1628 | 1731 | 1494 | 4.0 | 1.4 | / | / | /
CC(=O)Oc1c(/C=C(\C#N)C(N)=O)[nH]c2ccccc12 | 20.7* | 1474 | 1870 | 1629 | 22.4* | 10.4 | 22.3* | 12.2 | 12.9
CCOC(=O)N1CCN(C(=O)c2cc3c(s2)-c2ccccc2OC3)CC1 | 20.5* | 1847 | / | / | 13.4 | 37.8* | 7.5 | 9.2 | 4.2
Cc1ccc(N(CC(=O)NC(C)(C)C)C(=O)CNC(=O)c2cccs2)cc1C | 4.5 | 1580 | 1774 | 1618 | 1.5 | 2.8 | / | / | /
c1ccc(Cc2nnc(Sc3ccccc3)c3ccccc23)cc1 | 64.7* | 4254* | / | / | 117.4* | 113.2* | 77.4* | 52.4* | 53.4*
O=C(Cc1sc(-c2ccccc2Cl)nc1-c1ccccc1)Nc1ccc(F)cc1 | 29.4* | 2292* | / | / | 15.0 | 12.8 | 17.6 | 7.5 | 6.6
O=C(COC(=O)c1ccc(Cl)s1)c1ccc[nH]1 | 11.4 | 1677 | 1863 | 1421 | 22.4* | 7.5 | 3.3 | 2.6 | 6.6
O=C(Nc1ccccc1)C1=C[C@@H](c2coc3ccccc3c2=O)C[C@@H](OCc2ccc(CO)cc2)O1 | 7.0 | 1543 | 1748 | 1525 | 4.7 | 4.2 | / | / | /
Oc1ccc(Cl)cc1CNc1ccc(Br)cn1 | 23.4* | 1491 | / | / | 9.9 | 3.8 | 0.9 | 9.0 | 6.3
COC(=O)/C(C#N)=C1/C=Cc2ccccc2N1 | 5.6 | 1570 | 1622 | 1545 | 8.4 | 4.5 | / | / | /
SMILES | PPARg SRC1 recr | TR-FRET SRC-2 ct | SRC1 TRFRET art | SRC3 TRFRET art | PPARg SRC-2 ag | PPARg SRC-3 ag | PPARg SRC2 conf | PPARg SRC1 conf | PPARg SRC3 ag
CC(=O)Oc1ccc(N2C(=O)C3C4C=CC(CC4)C3C2=O)cc1[N+](=O)[O-] (stereo not drawn) | -1.0 | 1630 | 1691 | 1492 | -6.9 | -1.8 | / | / | /
N#CCC(=O)Nc1ccc(C(=O)NCC(c2ccco2)N2CCCCC2)cc1 (stereo not drawn) | -0.6 | 1465 | 2059 | 1671 | -0.9 | 0.7 | / | / | /
CCCSc1nc2c(=O)[nH][nH]c(=O)c2n1Cc1ccccc1 | -2.7 | 1289 | / | / | 3.3 | 15.7 | / | / | /
CCCCn1c(SCC(=O)Nc2cc(C)on2)nc2ccccc2c1=O | 22.3* | 1385 | / | / | -5.9 | 12.8 | 6.0 | 4.9 | 3.8
CC(=O)c1ccc(N2Cc3ccccc3C3(CCOCC3)C2=N)cc1 | -1.7 | 1269 | 1897 | 1451 | -2.0 | -0.7 | / | / | /
COc1cc(OC)cc(C(=O)NCC(=O)OCC(=O)/C=C2/N(C)c3ccccc3C2(C)C)c1 | 1.8 | 1591 | 1763 | 1511 | -3.6 | -2.8 | / | / | /
CCOc1ccc(NC(=O)CSc2nnc(COc3c(C)cccc3C)o2)cc1 | -0.7 | 1486 | / | / | 3.0 | 5.1 | / | / | /
CC(C)Sc1nc2sc3c(c2c2nnc(SCC(=O)NCc4ccco4)n12)CCCC3 | 19.3* | 1699 | / | / | 10.5 | 10.5 | 8.7 | 0.4 | 5.0
COc1ccccc1C1C(C(=O)c2cc3ccccc3o2)=C(O)C(=O)N1CCN(C)C (stereo not drawn) | 19.8* | 1988* | / | / | 16.9 | 25.0 | 14.1 | 13.0 | 9.2
O=C(Nc1ccccc1C(=O)NCC1CCCO1)c1ccc(Cl)cc1Cl (stereo not drawn) | 21.7* | 1634 | / | / | -1.4 | 11.4 | 0.6 | -1.1 | 1.6
CC(=O)Nc1ccc(Nc2nc(-c3ccccc3)nc3ccccc23)cc1 | -0.7 | 1370 | 1753 | 1577 | -4.5 | -1.1 | / | / | /
COC(=O)c1ccc2nc(Nc3nc4ccc(F)cc4s3)sc2c1 | 22.8* | 1817 | 2480* | 1850 | 16.1 | 4.4 | -4.3 | -2.4 | -2.6
OCCSc1ncnc2c1oc1ccccc12 | 12.5 | 1920 | / | / | 23.4* | 6.5 | 27.7* | 21.8* | 18.3
O=C(Cn1nnc2c(cnn2-c2ccc(F)cc2)c1=O)Nc1ccccc1C(F)(F)F | 0.3 | 1467 | 1809 | 1568 | 8.0 | 4.8 | / | / | /
O=C(NCC1CCCO1)c1cc(S(=O)(=O)N2CCCC2)c(Cl)cc1Cl (stereo not drawn) | 7.2 | 1623 | 1808 | 1566 | 9.5 | 6.2 | / | / | /
Cc1nc(SCC(=O)NNC(=O)c2cccs2)[nH]c(=O)c1C | -0.2 | 1351 | 1781 | 1483 | 0.8 | 4.7 | / | / | /
O=C(O)c1cn(-c2ccc(N3CCCC3)c(F)c2)c2c(F)c(F)c(F)cc2c1=O | 67.3* | 3278* | 4223* | 3524* | 67.8* | 38.1* | -4.9 | -4.0 | 3.7
